This is an account of results in PubChem BioAssay.

Each structure is given as a SMILES string. “And” between values parts separate entries of the source, which are not always exact repeats. Identical values can stand only once. A structure can be active in one record and inactive in another. The source made the active and inactive calls. Unless noted, no rule for the calls is given here.

Assay [1] can be described thus: signal quenchers or enhancers, Cy5 substrate/SSB – biochemical, NIH Clinical Collection, E. coli SSB, artefact control for HCV NS3 helicase inhibitor project (AID 743268). Conditions: Cy5-oligo bound E. coli SSB, fluorescence interference.
Assay [2] has as its system Hepatitis C virus NS3 helicase. The assay is described as follows: blockers of NS3h binding to DNA – biochemical, fluorescence polarization, NIH Clinical Collection, primary screen (AID 743270). The following applies: NS3 helicase binding to Cy5-dT15 DNA, stronger effect = higher value, concentration not given here.
Assay [3] concerns the target Single-stranded DNA-binding protein (Escherichia coli (strain K12)) (UniProt P0AGE0). The assay is described as follows: SSB-ssDNA binding inhibitors – biochemical, fluorescence polarization, NIH Clinical Collection, counter-screen for HCV NS3 helicase inhibitor project (AID 743271; in the data active = inhibition above about 28%). Conditions: E. coli SSB-DNA binding, stronger effect = higher value, concentration not given here.

The nature of assay [4]: compounds distorting NS3 helicase fluorescence signal – biochemical, NIH Clinical Collection, artefact control for HCV NS3 helicase inhibitor project (AID 743272).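 Also: HCV NS3 helicase with a Cy5 labelled single stranded DNA probe.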 Conditions: fluorescence interference counterscreen, HCV NS3 helicase assay; stronger effect = lower value.
A short description of assay [5]: Wnt pathway potentiators raising nuclear beta-catenin – imaging, WNT3A-conditioned medium, mouse C2C12, NPC library, primary screen (AID 1117326; in the data active = nuclear beta-catenin stimulation mostly above about 4.2%, no sharp cut-off; inactive = mostly below about 10%). The following applies: stronger effect = higher value.
Assay [6] can be described thus: stimulators of insulin release from INS-1E, primary screen, cell-based, 5 mM glucose, NPC library (AID 1117329;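 active = compound raises insulin release from rat beta cells at 5 mM glucose, no numeric limit stated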). Conditions: rat INS-1E insulin secretion, at 10 µM, stronger effect = higher value.
Assay [7] can be described thus: growth inhibition of GSK3B-pretreated HCT116 cells – cell-based, CellTiter-Glo, 0.2 to 20 µM (AID 1117336;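 active = compounds lowering colon cancer cell viability after pretreatment blocking the GSK3B kinase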). The following applies: HCT116 viability after GSK3B inhibitor, at 20 µM, stronger effect = higher value.
Assay [8] can be described thus: inhibition of endothelial tube formation, primary screen, imaging, VEGF stimulated, CD31 staining, tube area, NPC library (AID 1117340;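 active = compound that reduces growth-factor-driven endothelial tube area in a mixed cell culture, no cutoff stated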). Conditions: VEGF-stimulated ADSC/ECFC co-culture, at 10 µM, stronger effect = higher value.
The nature of assay [9]: GLP1 release stimulators, primary, NCI-H716, NPC library (AID 1117341;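 active = compound raises GLP1 secretion from the human gut endocrine cells, with no numeric limit stated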). Conditions: NCI-H716 cells, at 10 µM, stronger effect = higher value.
Assay [10] can be described thus: HCT116 colon cancer cell growth inhibition, primary screen, CellTiter-Glo luminescence, NPC library (AID 1117342;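 active = compounds that lower survival of HCT116 colon cancer cells in the luminescence readout, no numeric limit stated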). Conditions: at 20 µM (top of the series).
A short description of assay [11]: reduced SW480 viability measured with CellTiter-Glo, NPC library, primary (AID 1117343;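 active = compounds that lower viability of the colon cancer cells in the luminescence readout, with no numeric limit stated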). The following applies: CellTiter-Glo luminescence; at 20 µM (top of the series).
The nature of assay [12]: NPC library primary testing for decreased DLD-1 cell viability via CellTiter-Glo (AID 1117346;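 active = compounds that lower survival of DLD-1 colon cancer cells in the luminescence readout, no cutoff given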). The following applies: DLD-1 viability, CellTiter-Glo luminescence; at 20 µM (top of the series).
The target of assay [13] is 6-phosphogluconate dehydrogenase, decarboxylating (Homo sapiens) (UniProt P52209). The assay is described as follows: inhibition of human phosphogluconate dehydrogenase – biochemical, recombinant enzyme, NADPH absorbance, primary screen (AID 1159550;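 active = at least 20% inhibition of 6-phosphogluconate dehydrogenase activity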). The following applies: recombinant 6PGD, NADPH absorbance 341 nm; at 10 µM; stronger effect = higher value.
Assay [14] is described as follows: EMT-state selective cytotoxicity in co-culture – imaging, PC-3E GFP, TEM4-18 mCherry, primary screen (AID 1345086;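 active = compounds killing one labelled cell type while sparing the other, by normalised counts and ratio limits, not self-fluorescent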;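 as to all read-outs here: cells exposed to compound for 72 h before imaging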;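 as to red/green cell ratio (normalised): normalised mesenchymal count divided by normalised epithelial count so high means epithelial killing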). The following applies: PC-3E GFP / TEM4-18 mCherry co-culture, imaging cell counts, at 1 µM; for red/green cell ratio (normalised): actives lie on both sides, counts scaled to control wells, 1 = unselective.
Assay [15] is described as follows: MELAS cybrid and Rieske KO viability enhancers – cell-based, MELAS cybrids, Rieske KO mouse fibroblasts, CellTiter-Glo, primary screen (AID 1508586;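 active = mean z-score across replicates of 1.96 or higher in either the MELAS or the Rieske mutant cell line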;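 also: z relative to plate mean and SD of compound and empty wells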). The following applies: low glucose.
Assay [16] addresses NAD(+) hydrolase SARM1 (Homo sapiens) (UniProt Q6SZW1). The assay is described as follows: blocking NAD cleavage by SARM1 SAM-TIR – cell lysate, NAD-Glo luminescence (AID 1508614;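 active = compound whose remaining NAD level is above about 45 nM, limit read from the data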;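 also: higher remaining NAD means stronger inhibition of SARM1 NADase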). The following applies: SAM-TIR HEK293T lysate NADase, at 1 µM, stronger effect = higher value.
Assay [17] concerns the target Mitogen-activated protein kinase 7 (Homo sapiens) (UniProt Q13164). The assay is described as follows: Gal4-ERK5 driven luciferase induction – cell-based, HTS, primary screen (AID 1508626;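 active = luciferase signal above three times the same-plate solvent-only control wells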;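 also: luciferase driven by Gal4-ERK5 fusion binding five Gal4 sites before minimal TATA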). The following applies: HeLa Gal4-ERK5 transactivation, 18 h, at 5 µM, stronger effect = higher value.
The next assay has as its system F380Y. The assay is described as follows: BK channel mutant inhibitors and activators – cell-based, U2OS BacMam, thallium flux, beta subunits, selectivity assay, profiling panel (AID 1259406;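 active = thallium flux through the channel raised or lowered by more than 3 SD from vehicle-only wells, actives on both sides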;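 also: initial slope of Thallos dye fluorescence rise after thallium is added; log ratio against the mean of 0.3% DMSO vehicle wells on the same plate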). The following applies: U2OS BacMam BK variants, at 30 µM.
The nature of assay [18]: viability loss with induced miR-34 in A549 – imaging, A549 dox-inducible miR-34, nuclei and caspase counts, primary screen (AID 1347080;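 active = compounds whose cell count with miR-34 switched on is under 0.7 times the count with it off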). The following applies: A549 miR-34 inducible, Hoechst nuclei count, 48 h.
Assay [19] in a line: P. berghei load reduction in hepatocytes – cell-based, HepG2, luciferase luminescence, HepG2 viability, primary screen (AID 624349; in the data active = parasite load remaining mostly below about 12%, no sharp cut-off; inactive = mostly above about 10%;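 also: 100% = mean of DMSO negative control wells on the same plate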). The following applies: P. berghei liver stage in HepG2, luciferase luminescence, concentration not given here; parasite load remaining: stronger effect = lower value; viability: measured here: HepG2 viability without parasites.
Setting [20] is: measured here: epithelial PC-3E GFP cell survival.
Where [21] appears, read: measured here: mesenchymal TEM4-18 mCherry cell survival.
[22] abbreviates: MELAS cybrid survival, CellTiter-Glo 48 h, stronger effect = higher value.
[23] abbreviates: Rieske KO mouse fibroblast survival, CellTiter-Glo 72 h.
Setting [24] is: stronger effect = lower value, cell number ratio, induced over uninduced.
Setting [25] is: measured here: relative caspase fold change +Dox/-Dox.
Setting [26] is: measured here: total cells with miR-34 induction, stronger effect = lower value.
[27] abbreviates: measured here: total cells without miR-34 induction.

Mitogen-activated protein kinase 7 (Homo sapiens), sequence (Q13164 whole entry, looked up, the tested form may be a part): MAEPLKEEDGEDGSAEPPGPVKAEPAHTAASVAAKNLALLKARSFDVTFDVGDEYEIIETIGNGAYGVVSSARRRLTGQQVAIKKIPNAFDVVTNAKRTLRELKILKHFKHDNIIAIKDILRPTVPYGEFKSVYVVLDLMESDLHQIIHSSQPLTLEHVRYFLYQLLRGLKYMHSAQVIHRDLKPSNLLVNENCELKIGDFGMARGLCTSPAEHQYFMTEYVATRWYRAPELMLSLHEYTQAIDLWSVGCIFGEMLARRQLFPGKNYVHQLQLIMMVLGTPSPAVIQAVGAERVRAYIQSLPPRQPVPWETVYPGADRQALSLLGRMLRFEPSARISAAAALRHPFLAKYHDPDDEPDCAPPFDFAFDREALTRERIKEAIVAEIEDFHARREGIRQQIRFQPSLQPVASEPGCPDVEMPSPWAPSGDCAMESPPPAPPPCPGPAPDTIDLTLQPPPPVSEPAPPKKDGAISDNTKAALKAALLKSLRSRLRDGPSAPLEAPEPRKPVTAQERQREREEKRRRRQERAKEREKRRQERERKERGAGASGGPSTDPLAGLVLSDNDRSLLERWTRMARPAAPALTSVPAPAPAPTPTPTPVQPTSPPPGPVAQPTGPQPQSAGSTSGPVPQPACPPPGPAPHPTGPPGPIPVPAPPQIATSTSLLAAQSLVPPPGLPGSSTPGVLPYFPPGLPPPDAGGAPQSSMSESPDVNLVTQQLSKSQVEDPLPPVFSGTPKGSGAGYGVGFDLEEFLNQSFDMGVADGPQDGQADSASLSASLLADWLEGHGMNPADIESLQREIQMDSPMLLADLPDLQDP
NAD(+) hydrolase SARM1 (Homo sapiens), sequence (Q6SZW1 whole entry, looked up, the tested form may be a part): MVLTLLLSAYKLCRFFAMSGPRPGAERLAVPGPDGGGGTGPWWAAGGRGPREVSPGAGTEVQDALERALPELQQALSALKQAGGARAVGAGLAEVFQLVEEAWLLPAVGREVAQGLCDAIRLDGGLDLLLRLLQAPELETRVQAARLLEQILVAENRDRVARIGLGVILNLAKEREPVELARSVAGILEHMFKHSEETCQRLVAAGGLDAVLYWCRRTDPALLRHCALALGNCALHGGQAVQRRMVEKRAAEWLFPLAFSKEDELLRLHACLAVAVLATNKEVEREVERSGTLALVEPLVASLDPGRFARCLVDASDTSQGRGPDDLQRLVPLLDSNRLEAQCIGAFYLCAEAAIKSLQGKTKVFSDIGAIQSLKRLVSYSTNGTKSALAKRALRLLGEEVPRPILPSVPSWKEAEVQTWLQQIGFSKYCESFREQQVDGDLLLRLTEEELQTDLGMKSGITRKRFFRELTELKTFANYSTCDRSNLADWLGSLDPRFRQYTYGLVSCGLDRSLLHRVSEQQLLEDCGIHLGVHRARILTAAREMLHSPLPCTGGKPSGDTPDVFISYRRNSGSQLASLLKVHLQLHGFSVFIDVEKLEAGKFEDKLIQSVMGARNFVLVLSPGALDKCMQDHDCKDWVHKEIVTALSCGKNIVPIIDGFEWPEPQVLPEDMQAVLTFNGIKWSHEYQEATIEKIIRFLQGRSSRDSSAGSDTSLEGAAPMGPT
6-phosphogluconate dehydrogenase, decarboxylating (Homo sapiens), sequence (P52209 whole entry, looked up): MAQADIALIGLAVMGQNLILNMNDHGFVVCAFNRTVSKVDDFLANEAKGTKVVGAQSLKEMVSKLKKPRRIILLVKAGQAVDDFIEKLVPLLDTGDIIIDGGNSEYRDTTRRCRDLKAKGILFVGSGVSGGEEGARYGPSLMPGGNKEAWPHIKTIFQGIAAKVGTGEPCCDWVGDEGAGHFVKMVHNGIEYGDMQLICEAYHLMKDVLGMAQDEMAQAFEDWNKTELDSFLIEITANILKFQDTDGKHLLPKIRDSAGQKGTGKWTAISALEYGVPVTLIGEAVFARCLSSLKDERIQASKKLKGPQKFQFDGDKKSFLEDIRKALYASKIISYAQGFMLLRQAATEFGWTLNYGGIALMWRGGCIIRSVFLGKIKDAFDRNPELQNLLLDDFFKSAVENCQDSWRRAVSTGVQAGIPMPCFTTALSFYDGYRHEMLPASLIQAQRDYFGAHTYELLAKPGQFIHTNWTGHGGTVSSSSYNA

`CCCSc1ccc2nc(NC(=O)OC)[nH]c2c1`: the fluorescence ratio in assay [1] and in [4] was 1.01 (inactive) each time. In addition, the inhibition in assay [2] is -2.27% (inactive); in assay [3] it was -1.24% (inactive); in assay [13], -6.38% (inactive). In addition, the nuclear beta-catenin stimulation in assay [5] (at 10 µM) is 49% (active); in assay [5] (stimulation, at 2 µM) it was 24.2%. Further, in assay [6], the insulin secretion stimulation was -1% (inactive). In addition, the viability decrease in [7] was 87.3% (active). Also, the tube area decrease in assay [8] was 102% (active). Moreover, the GLP1 secretion stimulation in assay [9] is 0.9% (inactive). Besides, in assay [10], the inhibition of viability is 76% (active). The figures for the viability decrease (inhibition) in assay [11] and in assay [12] were 86.6% (active) and 56.7% (active), respectively. For the same compound, the red/green cell ratio (normalised) in [14] is 0.93 (inactive). Further, the normalised cell number in assay [14] (setting [20]) was determined as 0.26; in assay [14] (setting [21]) it was 0.24. The z-score in [15] (setting [22]) is 2.78 (active) and -2.05 (inactive); in assay [15] (setting [23]) it was 0.0317 and -0.672 and 1.64. For the same compound, in assay [16], the remaining NAD is 10 nM (inactive). The luciferase signal in assay [17] is 368 AU (active). The log fold change Tl+ flux in the assay with F380Y was -0.0721 (inactive).
Turning to `C#C[C@]1(O)CC[C@H]2[C@@H]3CCC4=Cc5oncc5C[C@]4(C)[C@H]3CC[C@@]21C`, the fluorescence ratio was 1.05 (inactive) in [1] and 1.01 (inactive) in assay [4]. Also, the inhibition in [2] was -3.18% (inactive); in assay [3], 4.1% (inactive); in [13] it was 14% (inactive). The nuclear beta-catenin stimulation in [5] (at 10 µM) is -0.9% (inactive); in [5] (stimulation, at 2 µM) it was 0%. For the same compound, the insulin secretion stimulation in [6] was 1.9% (inactive). Also, in assay [7], the viability decrease is 76.5% (active). Besides, the tube area decrease in assay [8] was 15% (inactive). The GLP1 secretion stimulation in assay [9] is 1.4% (inactive). The inhibition of viability in assay [10] is 82.4% (active). Also, the viability decrease (inhibition) in assay [11] is 84.4% (active); in assay [12] it was 75.7% (active). Besides, the fold change in [18] (setting [24]) was 0.976 (inactive) and 0.855 (inactive) and 0.842 (inactive); in assay [18] (setting [25]), 3.35 and 1.24 and 1.49. For the same compound, the cell count in assay [18] (setting [26]) is 7160 and 7050 and 6060; in [18] (setting [27]), 7330 and 8240 and 7200. In addition, the z-score in [15] (setting [22]) was -0.753 (inactive) and -0.503 (inactive); in assay [15] (setting [23]) it was -0.343 and -0.0493. Besides, in assay [16], the remaining NAD is 10 nM (inactive). Also, the luciferase signal in [17] was 32 AU (inactive). Moreover, the log fold change Tl+ flux with F380Y is -0.00831 (inactive).
For the compound `C=CCCCCCCCCC(=O)O`, in assay [19], the parasite load remaining is 49.2% (inactive). The compound also yielded a viability in assay [19] of 96.2%. The nuclear beta-catenin stimulation in assay [5] (at 10 µM) is -0.1% (inactive) and -2.1% (inactive); in [5] (stimulation, at 2 µM), 0.8% and -1.5%. For the same compound, in [6], the insulin secretion stimulation is -1.7% (inactive) and 0.4% (inactive). In addition, the viability decrease in assay [7] was -6.75% (inactive) and -111% (inactive). The tube area decrease in assay [8] was 3.3% (inactive) and 1.9% (inactive). Besides, the GLP1 secretion stimulation in assay [9] was 1.3% (inactive) and -1.9% (inactive). For the same compound, the inhibition of viability in assay [10] is 0.2% (inactive) and 0.1% (inactive). Further, the viability decrease (inhibition) is 69.8% (active) and 6.3% (inactive) in [11]; 14.5% (inactive) and 8% (inactive) in assay [12]. In addition, the red/green cell ratio (normalised) in assay [14] was 0.93 (inactive). The normalised cell number was found to be 1.02 in [14] (setting [20]) and 0.95 in [14] (setting [21]). Moreover, the fold change in assay [18] (setting [24]) was 0.879 (inactive); in [18] (setting [25]), 4.79. Besides, the cell count in assay [18] (setting [26]) turned out to be 11700; in assay [18] (setting [27]) it was 13300. In addition, in assay [16], the remaining NAD is 10 nM (inactive). Besides, in assay [17], the luciferase signal is 20 AU (inactive).
